Where “and” joins values, the source holds several entries; their conditions need not be identical. Equal entries are not always repeated. Compounds without any hit were thinned out: in the full panel of roughly 79,000, 15% have a hit. A structure can be active in one record and inactive in another. Calls of active or inactive are those of the source. Cut-off read from the data, not from the text of the source: active = growth inhibition above about 70%; inactive = the rest.
Experiments:
[1] = NCI Yeast Anticancer Drug Screen. Data for the rad52 strain (AID 147);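 note: 0% = growth of vehicle-treated control cultures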; conditions: S. cerevisiae rad52 mutant growth inhibition, stronger effect = higher value
Outline: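 Screen used a yeast mutant impaired in DNA repair. After compound exposure, growth was measured. Values reflect inhibition compared with vehicle-treated cells.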

[2] = NCI Yeast Anticancer Drug Screen. Data for the wt1 strain (AID 149);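 note: 0% = growth of vehicle-treated wt1 cultures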; conditions: S. cerevisiae wt1 strain (SPY 50644) growth inhibition, stronger effect = higher value
Outline: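 Readout: yeast growth inhibition, normalised to vehicle controls, in the wt1 strain exposed to test compounds.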

[3] = NCI Yeast Anticancer Drug Screen. Data for the rad50EPP+ strain (AID 151);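 note: 0% = growth of vehicle-treated control cultures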; conditions: S. cerevisiae rad50 mutant strain, stronger effect = higher value
Outline: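 Exposing the rad50EPP+ strain to each compound, growth was compared with vehicle-only cultures to give inhibition.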

[4] = NCI Yeast Anticancer Drug Screen. Data for the rad50 strain (AID 155);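 note: 0% = growth of vehicle-only cultures of the same strain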; conditions: S. cerevisiae rad50 strain growth inhibition, stronger effect = higher value
Outline: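 Compounds were tested on a yeast strain with an engineered DNA damage repair alteration; the reported value is growth inhibition normalised to vehicle treatment.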

[5] = NCI Yeast Anticancer Drug Screen. Data for the mec2-1 strain (AID 157); conditions: S. cerevisiae mec2-1 strain, stronger effect = higher value
Outline: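 Readout is yeast growth inhibition, normalised to vehicle-treated controls, in the mec2-1 strain exposed to compound.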

[6] = NCI Yeast Anticancer Drug Screen. Data for the rad14 strain (AID 159);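 note: 0% = growth of vehicle-treated control cultures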; conditions: S. cerevisiae rad14 strain growth inhibition, stronger effect = higher value
Outline: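 Compound-treated yeast with a defined DNA-repair lesion; growth inhibition normalised to vehicle-treated cultures.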

[7] = NCI Yeast Anticancer Drug Screen. Data for the sgs1 mgt1 strain (AID 161);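 note: 0% = growth of cultures given vehicle only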; conditions: S. cerevisiae sgs1 mgt1 strain, stronger effect = higher value
Outline: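 Compounds are added to genetically altered yeast, and growth is compared with cultures given vehicle alone to give percent inhibition.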

[8] = NCI Yeast Anticancer Drug Screen. Data for the CLN2oe strain (AID 163);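 note: 0% = growth of vehicle-only control cultures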; conditions: S. cerevisiae CLN2oe strain, stronger effect = higher value
Outline: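 Values reflect how much compound exposure reduced yeast growth, referenced to vehicle-exposed cells. Assay organism is a strain with a defined genetic change affecting cell-cycle control.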

[9] = NCI Yeast Anticancer Drug Screen. Data for the cln2 rad14 strain (AID 165);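 note: 0% = growth equal to vehicle treated cultures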; conditions: S. cerevisiae cln2 rad14 strain, stronger effect = higher value
Outline: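 Relative to vehicle controls, growth inhibition of compound-treated cln2 rad14 yeast was recorded.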

[10] = NCI Yeast Anticancer Drug Screen. Data for the bub3 strain (AID 167); conditions: S. cerevisiae bub3 mutant strain, stronger effect = higher value
Outline: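 Growth of a checkpoint-deficient yeast mutant is measured after compound exposure. Values represent inhibition relative to vehicle.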

[11] = NCI Yeast Anticancer Drug Screen. Data for the wt2 strain (AID 169);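 note: 0% = growth of vehicle-treated yeast cultures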; conditions: S. cerevisiae wt2 strain growth inhibition, stronger effect = higher value
Outline: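 Values express reduction in yeast growth under compound treatment, referenced to vehicle-treated cells.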

[12] = NCI Yeast Anticancer Drug Screen. Data for the mlh1 strain (AID 171);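 note: 0% = growth of vehicle-treated control cultures of the same strain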; conditions: S. cerevisiae mlh1 strain growth inhibition, stronger effect = higher value
Outline: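 Steps: expose the defined-mutant yeast strain to compound; expose a parallel culture to vehicle; measure growth; express compound effect as inhibition relative to the vehicle culture.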

[13] = NCI Yeast Anticancer Drug Screen. Data for the sgs1 strain (AID 173);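 note: 0% = growth of vehicle-only control cultures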; conditions: S. cerevisiae sgs1 mutant, stronger effect = higher value
Outline: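 Treat defined-mutant yeast with compound; measure growth; calculate inhibition relative to vehicle-treated cells.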

[14] = NCI Yeast Anticancer Drug Screen. Data for the mlh1 rad18 strain (AID 175); conditions: S. cerevisiae mlh1 rad18 strain growth inhibition, stronger effect = higher value
Outline: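 Test agents were incubated with a yeast strain of defined genotype (DNA damage repair defect). Inhibition of growth was derived by comparison with vehicle-exposed cultures.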

[15] = NCI Yeast Anticancer Drug Screen. Data for the rad18 strain (AID 177); conditions: S. cerevisiae rad18 mutant growth inhibition, stronger effect = higher value
Outline: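 A genetically defined yeast mutant impaired in DNA damage repair was treated with test compounds, then its growth was measured against cultures receiving vehicle alone.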

[16] = at 5.0 µM (retest, dose inferred, filed as 0.5)
[17] = at 50.0 µM (retest, dose inferred, filed as 5.0)

Measured: growth inhibition

O=C(O)c1ccccc1/C=N/N=C1c2ccccc2-c2ccccc21
active: [9]; [17] 79%
inactive: [1]; at 1.2 µM -3% | [1]; at 3.7 µM -1% | [1]; at 11.0 µM -1% | [1]; at 33.0 µM 0% | [1]; at 100.0 µM 2% | [2]; at 1.2 µM -1% | [2]; at 3.7 µM 0% | [2]; at 11.0 µM 1% | [2]; at 33.0 µM 0% | [2]; at 100.0 µM 7% | [3]; at 1.2 µM -4% | [3]; at 3.7 µM 3% | [3]; at 11.0 µM -2% | [3]; at 33.0 µM 9% | [3]; at 100.0 µM 15% | [4]; at 1.2 µM 0% | [4]; at 3.7 µM -6% | [4]; [16] 10% | [4]; at 11.0 µM 7% | [4]; at 33.0 µM 0% | [4]; [17] 45% | [4]; at 50.0 µM 50.8% | [4]; at 100.0 µM 13% | [5]; at 1.2 µM -2% | [5]; at 3.7 µM -1% | [5]; [16] 2% | [5]; at 11.0 µM -2% | [5]; at 33.0 µM 0% | [5]; [17] 15% | [5]; at 50.0 µM 61.4% | [5]; at 100.0 µM 11% | [6]; at 1.2 µM 0% | [6]; at 3.7 µM -1% | [6]; at 11.0 µM 0% | [6]; at 33.0 µM -10% | [6]; at 100.0 µM 8% | [7]; [16] -7% | [7]; [17] 60% | [7]; at 50.0 µM 50% | [8]; at 1.2 µM -4% | [8]; at 3.7 µM 0% | [8]; at 11.0 µM 0% | [8]; at 33.0 µM -5% | [8]; at 100.0 µM 1% | [9]; [16] -23% | [9]; at 50.0 µM 45.7% | [10]; at 1.2 µM -3% | [10]; at 3.7 µM -1% | [10]; [16] -9% | [10]; at 11.0 µM 9% | [10]; at 33.0 µM 7% | [10]; [17] -3% | [10]; at 50.0 µM 48.5% | [10]; at 100.0 µM 4% | [11]; at 1.2 µM -1% | [11]; at 3.7 µM 0% | [11]; at 11.0 µM -1% | [11]; at 33.0 µM 0% | [11]; at 100.0 µM 5% | [12]; at 1.2 µM 1% | [12]; at 3.7 µM 2% | [12]; at 11.0 µM 1% | [12]; at 33.0 µM -9% | [12]; at 100.0 µM 8% | [13]; at 1.2 µM 0% | [13]; at 3.7 µM 2% | [13]; at 11.0 µM 1% | [13]; at 33.0 µM 4% | [13]; at 100.0 µM 3% | [14]; [16] -1% | [14]; [17] 39% | [14]; at 50.0 µM 68.5% | [15]; at 1.2 µM -3% | [15]; at 3.7 µM -1% | [15]; at 11.0 µM 2% | [15]; at 33.0 µM -4% | [15]; at 100.0 µM 6%

O=c1ccc(=O)n(-c2ccccc2)[nH]1
85% (active) and -26.4% (inactive): [5]; at 50.0 µM
85.3% (active) and -33% (inactive): [4]; at 50.0 µM
86.2% (active) and -25.4% (inactive): [10]; at 50.0 µM
inactive: [1]; at 1.2 µM -29% | [1]; at 3.7 µM -11% | [1]; at 11.0 µM 17% | [2]; at 1.2 µM -16% | [2]; at 3.7 µM -10% | [2]; at 11.0 µM 29% | [3]; at 1.2 µM -24% | [3]; at 3.7 µM -5% | [3]; at 11.0 µM 38% | [4]; at 1.2 µM -14% | [4]; at 3.7 µM -3% | [4]; [16] 25% | [4]; at 11.0 µM 28% | [5]; at 1.2 µM -23% | [5]; at 3.7 µM -24% | [5]; [16] -17% | [5]; at 11.0 µM 2% | [6]; at 1.2 µM -12% | [6]; at 3.7 µM -9% | [6]; at 11.0 µM 4% | [6]; at 33.0 µM 60% | [7]; [16] 1% | [8]; at 1.2 µM 7% | [8]; at 3.7 µM 20% | [8]; at 11.0 µM 29% | [9]; [16] 18% | [9]; at 50.0 µM 58.5% and -14.5% | [10]; at 1.2 µM -13% | [10]; at 3.7 µM -23% | [10]; [16] 41% | [10]; at 11.0 µM 2% | [11]; at 1.2 µM -15% | [11]; at 3.7 µM -10% | [11]; at 11.0 µM 1% | [11]; at 33.0 µM 66% | [12]; at 1.2 µM -2% | [12]; at 3.7 µM -4% | [12]; at 11.0 µM 30% | [13]; at 1.2 µM 15% | [13]; at 3.7 µM 27% | [13]; at 11.0 µM 58% | [14]; [16] 38% | [15]; at 1.2 µM -20% | [15]; at 3.7 µM 3% | [15]; at 11.0 µM 47%
91.3% (active) and -13.6% (inactive): [7]; at 50.0 µM
active: [1]; at 33.0 µM 79% | [1]; at 100.0 µM 97% | [2]; at 33.0 µM 71% | [2]; at 100.0 µM 95% | [3]; at 33.0 µM 75% | [3]; at 100.0 µM 87% | [4]; at 33.0 µM 82% | [4]; [17] 90% | [4]; at 100.0 µM 95% | [5]; at 33.0 µM 78% | [5]; [17] 95% | [5]; at 100.0 µM 98% | [6]; at 100.0 µM 96% | [7]; [17] 84% | [8]; at 33.0 µM 71% | [8]; at 100.0 µM 97% | [9]; [17] 79% | [10]; at 33.0 µM 83% | [10]; [17] 97% | [10]; at 100.0 µM 98% | [11]; at 100.0 µM 93% | [12]; at 33.0 µM 87% | [12]; at 100.0 µM 99% | [13]; at 33.0 µM 89% | [13]; at 100.0 µM 98% | [14]; [17] 95% | [15]; at 33.0 µM 84% | [15]; at 100.0 µM 94%
79.4% (active) and -20.1% (inactive): [14]; at 50.0 µM
